# Results as given in publication PMC4336329 (PLoS ONE, 2015).
# In all, about 310,000 compounds went through this assay and about 14,000 (4.5%) showed an effect of 50% or more. Effects have a minus sign here. Many of the other results were omitted from the sample, so strong results are more common in it than they were.
# Molecular target: human ether-à-go-go-related gene (hERG) potassium channel (human, UniProt Q12809)
# Experiment: primary screen, population patch clamp on CHO cells stably expressing hERG; higher = less effect of the substance
# 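Note: peak tail current of the secondary pulse compared with the same well before compound.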
# human ether-à-go-go-related gene (hERG) potassium channel, sequence (Q12809 whole entry, looked up): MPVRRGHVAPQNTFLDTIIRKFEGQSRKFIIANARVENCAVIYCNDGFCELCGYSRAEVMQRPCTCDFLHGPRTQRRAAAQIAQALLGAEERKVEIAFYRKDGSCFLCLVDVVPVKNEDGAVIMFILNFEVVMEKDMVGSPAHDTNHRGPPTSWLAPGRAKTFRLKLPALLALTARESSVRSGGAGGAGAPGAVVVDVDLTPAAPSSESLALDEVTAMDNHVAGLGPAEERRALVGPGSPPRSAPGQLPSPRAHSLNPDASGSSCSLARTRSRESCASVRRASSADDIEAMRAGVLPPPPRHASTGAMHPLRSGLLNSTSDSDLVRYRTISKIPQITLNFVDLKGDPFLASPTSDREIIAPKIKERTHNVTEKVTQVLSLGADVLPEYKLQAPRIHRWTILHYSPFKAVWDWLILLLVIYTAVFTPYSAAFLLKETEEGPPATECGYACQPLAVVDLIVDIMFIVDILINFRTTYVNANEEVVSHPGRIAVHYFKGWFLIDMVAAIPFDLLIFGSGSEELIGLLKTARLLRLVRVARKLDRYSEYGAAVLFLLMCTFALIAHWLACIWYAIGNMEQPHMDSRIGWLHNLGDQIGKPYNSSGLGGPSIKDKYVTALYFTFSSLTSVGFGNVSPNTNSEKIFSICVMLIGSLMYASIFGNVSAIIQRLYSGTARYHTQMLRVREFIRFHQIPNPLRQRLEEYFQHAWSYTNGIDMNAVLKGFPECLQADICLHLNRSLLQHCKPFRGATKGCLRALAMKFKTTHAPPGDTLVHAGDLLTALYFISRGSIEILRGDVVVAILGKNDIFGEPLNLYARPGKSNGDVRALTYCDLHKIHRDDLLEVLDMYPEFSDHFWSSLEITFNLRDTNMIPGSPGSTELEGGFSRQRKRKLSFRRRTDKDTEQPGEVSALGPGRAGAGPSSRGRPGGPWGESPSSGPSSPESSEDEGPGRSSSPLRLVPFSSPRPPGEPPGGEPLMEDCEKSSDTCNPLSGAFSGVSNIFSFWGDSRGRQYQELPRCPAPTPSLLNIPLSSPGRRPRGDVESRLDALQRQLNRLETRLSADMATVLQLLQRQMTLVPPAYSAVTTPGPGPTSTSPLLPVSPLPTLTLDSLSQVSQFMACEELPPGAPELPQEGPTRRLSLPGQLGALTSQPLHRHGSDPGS
row,SMILES,"hERG current change (%, negative = inhibition) at 10uM"
1,Cc1ccc(S(=O)(=O)CCC(=O)NCc2ccc(Cl)cc2)cc1,-3.96%
2,O=C(c1cccnc1)N1C2C=CC(C2)C1(C(F)(F)F)C(F)(F)F (centres unmarked),14.6%
3,CCn1nc(NS(=O)(=O)c2ccccc2)c2cc3cc(C)ccc3nc21,3.38%
4,NC(N)=NS(=O)(=O)c1ccc(N/C=C/C(=O)c2ccc(Cl)c(Cl)c2)cc1,17.3%
5,CCc1ccc2[nH]c(=O)c(CN(CCN(CC)CC)C(=O)NC3CCCCC3)cc2c1,-66.6%
6,CN(CC(=O)Nc1cccc(F)c1)CC(=O)N(C)CC(=O)Nc1ccccc1Br,-13.7%
7,COc1ccc(C(=O)NC(=S)N2CCN(c3ccc([N+](=O)[O-])cc3)CC2)cc1,-49.2%
8,COc1ccc([N+](=O)[O-])cc1NC(=O)Nc1ccc(OC)c(OC)c1,8.37%
9,CC1=CCC2C(=O)N(c3ccc(OC(=O)c4ccco4)cc3)C(=O)C2C1 (centres unmarked),12%
10,CCc1[nH]c(=S)c(C#N)c(-c2ccccc2)c1C(=O)OC,25.5%
11,CSc1ccc(C(=O)C2CCCN(Cc3cnc(SC)nc3)C2)cc1 (centres unmarked),-76.4%
12,CCn1ncc(S(=O)(=O)NCc2ccco2)c1C,-0.626%
13,CCCCN(CCCNC(=O)c1ccc(CS(=O)(=O)c2c(Cl)cccc2Cl)o1)Cc1ccccc1,-66.1%
14,C=CCn1c(SCC(=O)Nc2ccc3c(c2)OCO3)nnc1-c1ccccc1,-34.7%
15,CN1CCN(Cc2c(O)ccc3occ(C(=O)c4ccccc4)c23)CC1,-39.3%
16,CCCCn1c(N)c(N(Cc2ccccc2OC)C(=O)c2cc(=O)[nH]c3ccccc23)c(=O)[nH]c1=O,17.1%
17,Cn1c(SCC(=O)O)nnc1-c1cccc(NC(=O)c2cccc3ccccc23)c1,7.15%
18,CN(Cc1c(F)cccc1Cl)C(=O)c1cccc(S(=O)(=O)NCc2ccccc2)c1,-28%
19,Cc1ccc(C2=CC(c3ccc(C)cc3)n3ncnc3N2)cc1 (centres unmarked),-17.6%
20,COc1ccc(NC(=O)NNC(=O)C(C)Oc2ccc3ccccc3c2)cc1OC (centres unmarked),-16.2%
21,Cc1ccc(C(=O)N2CCN(c3cc(=O)[nH]nc3-c3ccccc3)CC2)cc1,-41.7%
22,Cc1ccc(S(=O)(=O)N(C)c2c(C)ccc(S(=O)(=O)N3CCN(C)CC3)c2C)cc1,-60.8%

row,SMILES,"hERG current change (%, negative = inhibition) at 10uM"
1,O=C(NC(CO)Cc1ccccc1)c1ccccc1 (centres unmarked),-10.5%
2,CC(C)(C)NC(=O)COc1coc(CN2CCN(Cc3ccccc3)CC2)cc1=O,-1.29%
3,CCOC(=O)Cc1csc(NC(=O)CCCN2C(=O)c3ccccc3C2=O)n1,12.2%
4,Cc1ccc(C)c(OCC(O)CNC2CCCC2)c1.Cl (centres unmarked),8.8%
5,COc1cc(S(=O)(=O)NCc2cccnc2)ccc1F,-5.7%
6,CN1CCN(C(=O)CC2C(=O)NCCN2Cc2ccc(-c3ccccc3)cc2)CC1 (centres unmarked),2.25%
7,COc1ccc(NC(=O)CC2SC(=O)NC2=O)cc1 (centres unmarked),26.8%
8,CN1CCN(CC(=O)Nc2cc(N(C)C)nc3ccccc23)CC1.Cl,8.25%
9,Cc1ccccc1NC(=O)COc1coc(CN2CCN(c3ccccc3)CC2)cc1=O,-21.1%
10,CCOC(=O)Nc1ccc2nc(N3CCCCCC3)sc2c1,-50.6%
11,Cn1nccc1C(=O)Nc1ccn(C23CC4CC(CC(C4)C2)C3)n1,-11.6%
12,CCN(CC)CCNCC(O)(c1ccc(Cl)cc1)c1ccc(Cl)cc1,-82.4%
13,Oc1ccccc1C1=NN(c2ccccc2)C(c2ccc(F)cc2)C1 (centres unmarked),9.68%
14,CCOC(=O)c1ccc(S(=O)(=O)N2CCN(CC(O)COc3cccc(C(C)=O)c3)CC2)cc1.O=C(O)C(=O)O (centres unmarked),-6.64%
15,O=C(C1=COCCO1)N1CCN(C(c2ccccc2)c2ccccc2)CC1,-7.48%
16,CN(C)CCCOC(=O)c1ccc(Cl)cc1Cl.Cl,-38.8%
17,Cc1ccc2c(c1)C1CN(C)CCC1N2S(=O)(=O)c1ccccc1 (centres unmarked),-32.4%
18,Cc1cc(N2CCN(C)CC2)nc2ccccc12,-0.28%
19,COC(=O)c1[nH]c2ccccc2c1NC(=O)CN1CCN(Cc2ccc3c(c2)OCO3)CC1,-73.7%
20,CCCOc1ccc(-c2c(C(=O)N/N=C(\C)c3ccco3)nnn2-c2nonc2N)cc1,22.5%
21,O=C(N/C(=C\c1ccc([N+](=O)[O-])cc1)C(=O)N1CCCCC1)c1ccco1,-70.3%
22,CC(C)n1cc(CN2CCC(C(=O)Nc3ccc(Oc4ccccc4F)cc3)CC2)cn1,-76.1%

row,SMILES,"hERG current change (%, negative = inhibition) at 10uM"
1,CCC(=O)N1N=C(c2ccccc2)CC1c1ccccc1 (centres unmarked),2.71%
2,Clc1ccc(/C=N/N2CCN(Cc3ccccc3Cl)CC2)cc1,14.9%
3,Cc1cc(NCc2ccccc2)nc2ccccc12,-50.9%
4,O=C(c1cccs1)N1CCN(Cc2ccc3c(c2)OCO3)CC1,-15.7%
5,CCOC(=O)N1CCN(S(=O)(=O)c2ccc([N+](=O)[O-])cc2)CC1,-23.9%
6,Cc1cccc(N(CC(=O)NCC2CCCO2)C(=O)CCC(=O)Nc2nccs2)c1 (centres unmarked),12.9%
7,Cc1cccc(N2CCN(C(=O)c3ccc4nc(-c5ccco5)c(-c5ccco5)nc4c3)CC2C)c1 (centres unmarked),2.44%
8,CC(NCc1ccccc1)C1COc2ccccc2O1 (centres unmarked),2.12%
9,CCN(CC)CCNC(=S)Nc1ccc2nc3n(c(=O)c2c1)CCCCC3,0.152%
10,CCCS(=O)(=O)N1CCCC(C(=O)NCCN(C)Cc2ccccc2)C1 (centres unmarked),-8.41%
11,CC(=O)Nc1ccc(S(=O)(=O)N2CCC(n3cnc4cc(F)ccc43)CC2)cc1,-65.7%
12,CC(=O)Nc1cccc(/C(C)=N/NC(=O)c2cc(-c3ccncc3)nc3ccccc23)c1,-6.95%
13,COc1ccc(OC)c(CN2CCN(CC(=O)Nc3ccccc3C(=O)NC3CC3)CC2)c1,-82.5%
14,CN1CCN(NC(=O)c2ccc(Cl)c([N+](=O)[O-])c2)CC1,8.74%
15,CCn1cc(CNC(=O)c2cc(-c3ccccc3OC)nc3ccccc23)c(C)n1,-19.5%
16,O=C(CCN1C(=O)C2C3C=CC(C3)C2C1=O)N1CCN(c2ccccc2Cl)CC1 (centres unmarked),-57.2%
17,Cc1oc(-c2ccccc2F)nc1CN1CCC(C(=O)NCCC2=CCCCC2)CC1,-71.8%
18,CC1(C)OC(=O)N(c2ccccc2)C12C=Cc1cc(Br)ccc1O2 (centres unmarked),-14.4%
19,Cc1ccc(SCCN2CCN(CCc3ccccc3)CCC2=O)cc1,-69.6%
20,CC(NC(=O)c1ccccc1)c1nc2ccccc2n1Cc1ccc(C#N)cc1 (centres unmarked),-68.6%
21,CCOc1ccc(CN2CCC(Cc3ccccc3)CC2)cc1,-78.3%
22,CCOC(=O)N1CCN(C/C(C)=C/c2ccccc2)CC1,-25.1%

row,SMILES,"hERG current change (%, negative = inhibition) at 10uM"
1,CC(C)(C)C(=O)Nc1ccc(S(=O)(=O)c2ccc(NC(=O)C(C)(C)C)cc2)cc1,18.6%
2,S=C(Nc1ccccc1Cl)N(Cc1cccnc1)Cc1ccco1,-4.94%
3,CC(C)(O)C#Cc1ccc(CN2CCC(CO)(CCc3ccccc3)CC2)cc1,-39.8%
4,C=CCNC(=O)c1ccc(CN(c2ccc(OCC)cc2)S(=O)(=O)c2ccc(C)cc2)cc1,-62%
5,Cc1ccc2nc(N3CCN(c4ccccc4)CC3)c(C=O)c(=O)n2c1,11.5%
6,CCOc1ccccc1C1CC(c2cccc(NS(C)(=O)=O)c2)=NN1C(=O)c1ccccc1 (centres unmarked),-38.1%
7,COc1ccc(C(=O)ON=C2CCN(c3ccc([N+](=O)[O-])cc3)CC2)cc1,-68.5%
8,CCOc1ccc(CCNC(=O)CS(=O)Cc2nc(-c3ccccc3Cl)oc2C)cc1OCC (centres unmarked),-10.7%
9,CC(C)N1CCC(N2CCN(C/C=C/c3ccccc3)CC2CCO)CC1 (centres unmarked),-7.17%
10,Cc1cc(C)n2nc(SCC(=O)Nc3ccccc3C)nc2n1,1.88%
11,O=C(NNC(=O)c1cccc2ccccc12)c1ccccc1O,4.19%
12,O=C(/C=C/c1ccccc1)N/C(=C/c1ccccc1)C(=O)Nc1ccccc1O,-27.3%
13,CC[n+]1c(/C=C(\C)SC)sc2ccccc21.COS(=O)(=O)[O-],3.25%
14,CNCC[C@H](Oc1cccc2ccccc12)c1cccs1,-37.8%
15,O=C(O)/C=C/c1cn(-c2ccccc2)nc1-c1ccc2c(c1)OCCO2,10.1%
16,N/C(=N\OC(=O)N1c2ccccc2Sc2ccccc21)c1ccc(Br)cc1,5.79%
17,Cc1ccc2nc(-c3ccccc3)c(CN3CCN(c4ccccc4F)CC3)n2c1,1.85%
18,CN(C)c1ccc(/C=N/n2c(C3CCCCC3)n[nH]c2=S)cc1,20%
19,CC(=O)c1ccc(Oc2ncnc(N)c2[N+](=O)[O-])cc1,12.4%
20,CCOC(=O)C1CCCN(S(=O)(=O)c2cn(C)c(=O)n(C)c2=O)C1 (centres unmarked),12.8%
